We go through 40 molecules from PubChem BioAssay.

Values without a mark were called inactive. The source made the active and inactive calls. How the calls were made is not given here.

By inhibition is commonly meant the relative decrease from the control value, in per cent.

The first test deals with L-lactate dehydrogenase (Plasmodium falciparum (isolate CDC / Honduras)) (UniProt Q27743). As to the kind of experiment: PfLDH activity inhibition – cell lysate, 3D7 strain, counter-screen for P. falciparum growth inhibition project (AID 2304).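 Further: 0% = vehicle and 100% = reference inhibitor.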 Conditions: P. falciparum 3D7 crude extract, LDH APAD/NBT absorbance; at 2 µM; stronger effect = higher value. On the technique in general: The purpose of a counterscreen is to sort out artefacts and off-target activity.
Chain of L-lactate dehydrogenase (Plasmodium falciparum (isolate CDC / Honduras)) (Q27743 whole entry, looked up): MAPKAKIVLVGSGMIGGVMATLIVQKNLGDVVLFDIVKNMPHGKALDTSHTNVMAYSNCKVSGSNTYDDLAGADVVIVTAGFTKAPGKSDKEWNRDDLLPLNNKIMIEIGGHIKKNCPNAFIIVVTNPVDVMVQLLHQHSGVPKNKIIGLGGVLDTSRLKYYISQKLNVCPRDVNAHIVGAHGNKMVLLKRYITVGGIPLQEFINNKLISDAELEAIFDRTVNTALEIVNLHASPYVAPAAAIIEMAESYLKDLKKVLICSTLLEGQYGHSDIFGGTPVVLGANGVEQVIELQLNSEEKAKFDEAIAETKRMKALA
For `O=C(N[C@H]1CCN(Cc2ccc(OCCN3CCNCC3)c(Br)c2)C1)c1ccc(Cl)c(Cl)c1`, the inhibition was 5%.
For `CCOc1cc(C(=O)NC2CCN(Cc3ccccc3)CC2)ccc1-c1nc2ccc(Cl)cc2[nH]1`, the inhibition was -6%.
Turning to `O=C(Nc1cccc(-c2ccc(-c3nc4ccccc4[nH]3)cc2)c1)c1cnn2cccnc12`, the inhibition is -3%.
In the case of `Cc1cccc2[nH]c(-c3ccc(-c4ccc(NC(=O)Nc5cccc(C#N)c5)cc4)cc3)nc12`, the inhibition is 6%.
As to `CCN1CCN(CCCCNc2c3ccccc3nc3ccccc23)CC1`, the inhibition is 8%.
As to `CCc1c(C)nc(-n2nc(C)cc2NC(=O)CC(c2ccccc2)c2ccccc2)[nH]c1=O`, the inhibition was -3%.
With `Cc1cc(CN2C(=O)C(c3ccccc3)(c3ccccc3)N=C2N)c(C(F)(F)F)o1`, the inhibition was 4%.
As for `CC(=O)Nc1ccc(CN2CCC(NC(=O)c3ccc(-c4cccc(Cl)c4)s3)CC2)cc1`, the inhibition was 3%.
In the case of `COc1ccc2nccc(NN=Cc3ccccc3[N+](=O)[O-])c2c1`, the inhibition was -2%.
As for `Cc1cc(C(=O)OCC(N)=O)c(C)n1-c1ccc(F)cc1`, the inhibition was 1%.
Turning to `COc1ccc(Nc2nc(NN=Cc3ccc(-c4ccc([N+](=O)[O-])cc4)o3)nc(Nc3ccccc3)n2)cc1`, the inhibition was 5%.
Take `COc1ccc2nccc([C@@H](O)CN3CCC(NC(=O)c4ccc(Cl)c(Cl)c4)CC3)c2c1`: the inhibition is -5%.
Regarding `Cc1cccc2[nH]c(-c3ccc(-c4ccc(CN5CCN(CC6CCCN(C)C6)CC5)cc4)cc3)nc12` (stereo not given), the inhibition was -7%.
Consider `CCOc1ccc(OCCCON2C(N)=NC(N)=NC2(C)C)cc1`, for which the inhibition was -9%.
Consider `Cc1cccc(-n2nc(C)c3c2NC(=O)CC3C(=O)c2ccc(Cl)s2)c1` (stereo not given), for which the inhibition is -1%.
Consider `CCN(CCCN1CCCCC1)c1cc(C)nc(Nc2cc(Cl)ccc2C)n1`, for which the inhibition is -1%.
For `O=C(Nc1ccc(Cl)cn1)c1sc2ccccc2c1O`, the inhibition is -3%.
For the molecule `Nc1c(Cl)cc(C(O)CNCCCCCCOCCc2ccc(CO)s2)cc1Cl` (stereo not given), the inhibition was -2%.
Turning to `COc1ccccc1C(C)NCC(=O)Nc1ccccc1Sc1ccccc1` (stereo not given), the inhibition was -1%.
Consider `COc1ccccc1/C=C/C(=O)N(C)C1CCN(CCCCCNC(=O)/C=C/c2ccc(Cl)c(Cl)c2)C1` (stereo not given), for which the inhibition was -14%.
Turning to `CC(C)C[C@H](Nc1ccnc(NCC2CCCCC2)n1)C(=O)Nc1ccccc1`, the inhibition is 2%.
On to `CC(=O)C=C1CC(=O)N(C[C@@H](O)[C@H]2O[C@@H]3OC(C)(C)O[C@@H]3[C@H]2O)c2ccccc2N1`, for which the inhibition was 3%.
With `Cc1noc(C)c1-c1cccc(CNCc2ccc(-c3cccc(-c4nc5ccccc5[nH]4)c3)cc2)c1`, the inhibition is -1%.
Consider `CCNc1cc(C(=O)N[C@@H](Cc2ccccc2)[C@H](O)CNC(CC)c2cccc(Cl)c2)cc(N2CCCC2=O)c1` (stereo not given in full), for which the inhibition was -1%.
`CC(C)(C)NC(=O)C(c1ccc(F)cc1)N(C(=O)c1ccc(CN2CCOCC2)o1)c1ccc(C2CCCCC2)cc1` (stereo not given): the inhibition is -12%.
Consider `Cc1noc(C)c1-c1cccc(CNCc2ccc(-c3ccc(-c4nc5ccc(F)cc5[nH]4)cc3)cc2)c1`, for which the inhibition was 4%.
Take `O=C1OC2(CCN(C(=O)c3ccc(-n4cnnn4)cc3)CC2)CN1Cc1ccc(Cl)c(Cl)c1`: the inhibition was -7%.
For `CC(C)(C)C1CCC(C(=O)c2ccc3ccccc3c2O)CC1` (stereo not given), the inhibition is -1%.
Consider `CCN(CC)CCN(Cc1ccc(-c2ccc(C(F)(F)F)cc2)cc1)C(=O)Cn1c(CCc2cccc(F)c2F)cc(=O)c(C)c1C`, for which the inhibition is -4%.
As for `O=C(CCc1cccnc1)Nc1cccc(-c2ccc(-c3nc4ccc(C(F)(F)F)cc4[nH]3)s2)c1`, the inhibition was 2%.
As to `CCCNC(=O)Nc1ccc(N(C)c2ccnc(NC3CC3)n2)cc1`, the inhibition was -2%.
On to `NCCCNc1ccc(-c2ccc(NC(=O)Nc3cc(C(F)(F)F)ccc3F)cc2)cn1`, for which the inhibition is 3%.
In the case of `Cc1cccc(CN2CCCN(Cc3cccc(C(=O)Nc4ccc(C(C)(C)C)cc4)c3)CC2)c1`, the inhibition is 4%.
In the case of `CCn1ccc2c(N3CCCC3=O)cc(C(=O)N[C@@H](Cc3ccccc3)[C@H](O)CNC3CCCCC3)cc21`, the inhibition was 2%.
As for `Cc1ccccc1C(=O)Nc1cccc(-c2nc3ncccn3c2C)c1`, the inhibition is 1%.
As to `O=S(=O)(Nc1ccc(CCN2CCCCC2CCN2CCCC2)cc1)c1cccc2cccnc12` (stereo not given), the inhibition was 1%.
Turning to `Cc1cccc2[nH]c(-c3ccc(-c4ccc(CN5CCOCC5)cc4)cc3)nc12`, the inhibition is 0%.
Regarding `CC(CN1CCN(C)CC1)C(=O)Nc1cccc(-c2cccc(-c3nc4ccccc4[nH]3)c2)c1` (stereo not given), the inhibition was -3%.
Consider `NC(N)=NCCCN(Cc1ccccc1)c1ccccc1`, for which the inhibition was -3%.
With `OCCN1CCN(C(=S)Nc2ccccc2)CC1`, the inhibition was 2%.

System in a further test: not listed separately
As to the kind of experiment: inhibition of 3D7 malaria parasite growth – strain 3D7 (AID 2306).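 Further: 0% = DMSO wells and 100% = chloroquine plus artemisinin control wells.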 Conditions: P. falciparum 3D7 erythrocytic growth, LDH absorbance, 72 h; at 2 µM; stronger effect = higher value.
Regarding `O=C(N[C@H]1CCN(Cc2ccc(OCCN3CCNCC3)c(Br)c2)C1)c1ccc(Cl)c(Cl)c1`, the growth inhibition is 101% (active).
On the same count and under the same terms, in the case of `CCOc1cc(C(=O)NC2CCN(Cc3ccccc3)CC2)ccc1-c1nc2ccc(Cl)cc2[nH]1` it was 101% (active); in that of `O=C(Nc1cccc(-c2ccc(-c3nc4ccccc4[nH]3)cc2)c1)c1cnn2cccnc12`, 87% (active); in that of `Cc1cccc2[nH]c(-c3ccc(-c4ccc(NC(=O)Nc5cccc(C#N)c5)cc4)cc3)nc12`, 101% (active).
Same read-out and setting: as for `CCN1CCN(CCCCNc2c3ccccc3nc3ccccc23)CC1`, the figure is 100% (active).
For the molecule `CCc1c(C)nc(-n2nc(C)cc2NC(=O)CC(c2ccccc2)c2ccccc2)[nH]c1=O`, the growth inhibition was 97% (active).
On to `Cc1cc(CN2C(=O)C(c3ccccc3)(c3ccccc3)N=C2N)c(C(F)(F)F)o1`, for which the growth inhibition was 97% (active).
Take `CC(=O)Nc1ccc(CN2CCC(NC(=O)c3ccc(-c4cccc(Cl)c4)s3)CC2)cc1`: the growth inhibition was 97% (active).
For `COc1ccc2nccc(NN=Cc3ccccc3[N+](=O)[O-])c2c1`, the growth inhibition is 100% (active).
With `Cc1cc(C(=O)OCC(N)=O)c(C)n1-c1ccc(F)cc1`, the growth inhibition was 97% (active).
Still for that read-out and setting: as for `COc1ccc(Nc2nc(NN=Cc3ccc(-c4ccc([N+](=O)[O-])cc4)o3)nc(Nc3ccccc3)n2)cc1`, the figure is 100% (active); as for `COc1ccc2nccc([C@@H](O)CN3CCC(NC(=O)c4ccc(Cl)c(Cl)c4)CC3)c2c1`, 96% (active).
For `Cc1cccc2[nH]c(-c3ccc(-c4ccc(CN5CCN(CC6CCCN(C)C6)CC5)cc4)cc3)nc12` (stereo not given), the growth inhibition was 101% (active).
On the same count and under the same terms, in the case of `CCOc1ccc(OCCCON2C(N)=NC(N)=NC2(C)C)cc1` it was 97% (active); in that of `Cc1cccc(-n2nc(C)c3c2NC(=O)CC3C(=O)c2ccc(Cl)s2)c1` (stereo not given), 92% (active).
For the molecule `CCN(CCCN1CCCCC1)c1cc(C)nc(Nc2cc(Cl)ccc2C)n1`, the growth inhibition is 99% (active).
As for `O=C(Nc1ccc(Cl)cn1)c1sc2ccccc2c1O`, the growth inhibition was 99% (active).
Regarding `Nc1c(Cl)cc(C(O)CNCCCCCCOCCc2ccc(CO)s2)cc1Cl` (stereo not given), the growth inhibition was 86% (active).
For `COc1ccccc1C(C)NCC(=O)Nc1ccccc1Sc1ccccc1` (stereo not given), the growth inhibition is 89% (active).
Still for that read-out and setting: as for `COc1ccccc1/C=C/C(=O)N(C)C1CCN(CCCCCNC(=O)/C=C/c2ccc(Cl)c(Cl)c2)C1` (stereo not given), the figure is 94% (active).
Take `CC(C)C[C@H](Nc1ccnc(NCC2CCCCC2)n1)C(=O)Nc1ccccc1`: the growth inhibition was 87% (active).
In the case of `CC(=O)C=C1CC(=O)N(C[C@@H](O)[C@H]2O[C@@H]3OC(C)(C)O[C@@H]3[C@H]2O)c2ccccc2N1`, the growth inhibition was 90% (active).
Still for that read-out and setting: in the case of `Cc1noc(C)c1-c1cccc(CNCc2ccc(-c3cccc(-c4nc5ccccc5[nH]4)c3)cc2)c1` it was 100% (active).
Turning to `CCNc1cc(C(=O)N[C@@H](Cc2ccccc2)[C@H](O)CNC(CC)c2cccc(Cl)c2)cc(N2CCCC2=O)c1` (stereo not given in full), the growth inhibition is 97% (active).
Regarding `CC(C)(C)NC(=O)C(c1ccc(F)cc1)N(C(=O)c1ccc(CN2CCOCC2)o1)c1ccc(C2CCCCC2)cc1` (stereo not given), the growth inhibition is 87% (active).
As to `Cc1noc(C)c1-c1cccc(CNCc2ccc(-c3ccc(-c4nc5ccc(F)cc5[nH]4)cc3)cc2)c1`, the growth inhibition is 102% (active).
As for `O=C1OC2(CCN(C(=O)c3ccc(-n4cnnn4)cc3)CC2)CN1Cc1ccc(Cl)c(Cl)c1`, the growth inhibition is 97% (active).
Consider `CC(C)(C)C1CCC(C(=O)c2ccc3ccccc3c2O)CC1` (stereo not given), for which the growth inhibition was 83% (active).
Same read-out and setting: as for `CCN(CC)CCN(Cc1ccc(-c2ccc(C(F)(F)F)cc2)cc1)C(=O)Cn1c(CCc2cccc(F)c2F)cc(=O)c(C)c1C`, the figure is 97% (active); as for `O=C(CCc1cccnc1)Nc1cccc(-c2ccc(-c3nc4ccc(C(F)(F)F)cc4[nH]3)s2)c1`, 89% (active).
On to `CCCNC(=O)Nc1ccc(N(C)c2ccnc(NC3CC3)n2)cc1`, for which the growth inhibition was 100% (active).
Still for that read-out and setting: in the case of `NCCCNc1ccc(-c2ccc(NC(=O)Nc3cc(C(F)(F)F)ccc3F)cc2)cn1` it was 100% (active); in that of `Cc1cccc(CN2CCCN(Cc3cccc(C(=O)Nc4ccc(C(C)(C)C)cc4)c3)CC2)c1`, 89% (active).
In the case of `CCn1ccc2c(N3CCCC3=O)cc(C(=O)N[C@@H](Cc3ccccc3)[C@H](O)CNC3CCCCC3)cc21`, the growth inhibition was 99% (active).
For the molecule `Cc1ccccc1C(=O)Nc1cccc(-c2nc3ncccn3c2C)c1`, the growth inhibition is 94% (active).
With `O=S(=O)(Nc1ccc(CCN2CCCCC2CCN2CCCC2)cc1)c1cccc2cccnc12` (stereo not given), the growth inhibition is 100% (active).
As for `Cc1cccc2[nH]c(-c3ccc(-c4ccc(CN5CCOCC5)cc4)cc3)nc12`, the growth inhibition is 92% (active).
Regarding `CC(CN1CCN(C)CC1)C(=O)Nc1cccc(-c2cccc(-c3nc4ccccc4[nH]3)c2)c1` (stereo not given), the growth inhibition is 88% (active).
Consider `NC(N)=NCCCN(Cc1ccccc1)c1ccccc1`, for which the growth inhibition is 100% (active).
Take `OCCN1CCN(C(=S)Nc2ccccc2)CC1`: the growth inhibition is 97% (active).
